Screening results (PubChem)
ELG1 DNA repair: inhibitors of ELG1-dependent DNA repair in HEK293T cells; hit rate 2.3% among 330,000; Potency, µM (highest dose often 46.1 µM), for the others: top-dose activity change, negative = inhibition, actives largely listed as inhibitors; AID 504467; HEK293T ELG1-luciferase reporter, luminescence, 16 h; DNA damage induced by 5-fluorouridine; note: potency is the fitted concentration of half-maximal effect; nearly all actives have a fitted effect of over 55% in size
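DMSO vehicle served as the neutral condition. Each well held 2,000 cells given 5-fluorouridine plus compound; after 16 hr at 37 °C/5% CO2, ONE-Glo was added and luciferase measured 30 min later.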
DT40 TDP1 no CPT: qHTS for Inhibitors of human tyrosyl-DNA phosphodiesterase 1 (TDP1): qHTS in cells in absence of CPT. DT40 Tdp1-/- hTDP1 cells, no CPT, ATP luminescence, 48 h. Potency, µM (doses to about 46.2 µM), for the others: at the highest dose activity change, negative = growth inhibition, hits mostly inhibitors. hit rate 15% among 420,000. AID 686978, 2013; note: potency is the fitted concentration of half-maximal effect; nearly all actives have a fitted effect of over 55% in size
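Camptothecin absent (DMSO only). Human TDP1-complemented DT40 knockout cells, 400 cells/well, 37 °C for minimum 48 hr; ATP measured via CellTiter-Glo, 30 min dark incubation, luminescence.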
IL1B secr inh: inflammasome signaling inhibition, IL-1 beta readout | activity change, % at 57.5 µM | hit rate 4.7% among 360,000 | THP-1 LPS/ATP IL-1B secretion, AlphaLISA, 16 h; stronger effect = lower value; in the data active = activity change below about -50%; inconclusive = mostly about -30% to -49%
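Secreted IL-1B measured by AlphaLISA bead assay after 16 h compound exposure of THP-1 cells; compounds (final up to 57.5 uM) added 1 h before LPS (250 ng/mL) and ATP (1.25 mM) stimulation; lower signal means less secretion.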
HT1080 IDH1KD tx: kills HT-1080 cells with IDH1 knockdown. HT-1080 IDH1 knockdown viability, ATP luminescence, 48 h. Potency, µM (titrated, usually from 46.1 µM), for the others: top-dose activity, negative = toxicity, usual class: cytotoxic. hit rate 2% among 360,000. AID 686971;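 note: potency is the fitted concentration of half-maximal effect; 0% = DMSO wells and -100% = cell-free medium wells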
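After a 2 h attachment period, IDH1KD HT-1080 cells took pin-transferred compound for 48 h at 37 °C; ATP-based luminescence after 10 min room-temperature reagent incubation reported viability.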
HT1080NT lethal: kills 2HG-producing HT-1080-NT fibrosarcoma cells. HT-1080-NT fibrosarcoma viability, CellTiter-Glo ATP luminescence, 48 h. Potency, µM (doses to about 46.1 µM), for inactives: at the highest dose activity, negative = less viability, actives largely listed as cytotoxic. hit rate 1.6% among 360,000. AID 686970;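 note: NT is the 2HG producing partner of a matched IDH1 knockdown line; potency is the fitted concentration of half-maximal effect; 0% = DMSO-treated cells and -100% = media-only wells without cells; nearly all actives have a fitted effect of over 55% in size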
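Fibrosarcoma NT cells, 750 per well in 5% FBS RPMI, were exposed to compound for 48 hours. Viability: CellTiter-Glo luminescence.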
TDP1 cell CPT: DT40-hTDP1 cell growth loss with CPT | chicken DT40 Tdp1-/-;hTDP1 cells + 20 nM CPT, ATP luminescence, 48 h | Potency, µM (top dose mostly 46.2 µM), for the others: at the highest dose activity change, negative = growth inhibition, usual class: inhibitors | hit rate 12% among 420,000 | AID 686979; note: potency is the fitted concentration of half-maximal effect; nearly all actives have a fitted effect of over 55% in size
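Chicken DT40 Tdp1-/- cells stably complemented with human TDP1 were seeded at 400 cells/well in medium containing 20 nM camptothecin, exposed to pin-transferred compounds, and grown at 37 °C for at least 48 hr. Viability was read as ATP luminescence.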
The depositor's hits bear a star; u = inconclusive; x = no result shown. Shown are actives, neighbours in structure and some others; about 19% of the full set was active somewhere. Unless noted, calls come from the whole dose curve; as a rule, active = well fitted curve in the direction sought with a large enough effect; inconclusive = small, poorly fitted or top-dose-only effect, or another doubt; inactive = no such curve, though single readings can be large; an effect the other way counts as inactive or inconclusive. Unless noted, % is set by controls: 0 for no effect and ±100 for the full control effect.

SMILES | ELG1 DNA repair | DT40 TDP1 no CPT | IL1B secr inh | HT1080 IDH1KD tx | HT1080NT lethal | TDP1 cell CPT
C=CCC1(CC=C)CCCN1C(=O)C1CCC(=O)N(Cc2ccc(Cl)cc2)C1 (configuration not stated) | x | 8.2µM* | 8.1 | -0.6% | u | 10.3µM*
O=[N+]([O-])c1cc(-c2cnc3ccccc3n2)ccc1Oc1ccc(Br)cc1 | u | 13µM* | -15.3 | -9.8% | -0.3% | u
O=C(CCN1C(=O)[C@@H]2Cc3ccccc3CN2C1=O)N[C@H](C(=O)O)c1ccccc1 | 5.3% | 6.4% | -5.1 | 4.3% | 1.1% | 4.3%
CCCCNC(=O)C1CCN(c2nc3ccc(C)cc3[nH]2)CC1 | x | -20.5% | x | x | x | -25.8%
CC1(C(=O)NCc2ccccc2)CSCC(=O)N1Cc1ccco1 (configuration not stated) | x | -13.8% | 12.7 | 8.8% | 10.1% | -5.2%
Cc1cccc(N2CCN(C(=O)CNC(=O)c3ccccc3)CC2)c1C | 2.7% | u | -2.1 | u | -25.0% | -10.9%
Cc1ccc(C2=NS(=O)(=O)N(C)C(C(=O)N3CCOCC3)=C2)cc1 | 2.5% | -24.4% | -8.2 | 1.5% | 3.3% | 0.2%
COc1ccccc1NC(=O)/C=C/c1ccc2c(c1)OCO2 | u | u | 6.2 | -15.0% | u | 16.4µM*
O=C(CCC1N=C2c3ccccc3N=C(SCc3ccc(Cl)cc3)N2C1=O)NCCc1ccccc1 (configuration not stated) | x | u | x | x | x | 18.4µM*
CCN(CC)C(=O)CSc1nc2cc3c(cc2c(=O)n1Cc1ccc(OC)cc1)OCO3 | -23.2% | 18.4µM* | 10.7 | -17.5% | u | 23.1µM*
O=S(=O)(c1ccc2c(c1)OCCO2)N1CCN(c2nc(-c3cccnc3)nc3ccccc23)CC1 | -0.2% | x | x | x | x | x
Cc1ccc(-c2nnc(NC3CCCC3)s2)cc1 | u | u | u | 10.2% | 1.0% | -9.5%
Cn1c(=O)c2cc(NC(=O)NCCc3ccccc3)ccc2n1Cc1ccccc1 | x | u | 0.0 | -15.9% | -2.7% | -29.9%
COc1ccc(C2CC(=O)Nc3c2c(=O)[nH]c2nc4ccccc4n32)cc1OC (configuration not stated) | x | 5.3% | x | x | x | -3.1%
CCN(CC)CCCNC(=O)C1CCN(C(=O)c2cc3sccc3n2Cc2ccc(F)cc2)CC1 | 1.3% | -15.8% | -1.2 | u | u | -20.6%
COc1cc(/C=C/C(=O)N2CCN(c3ccccn3)CC2)cc(OC)c1OC | -18.2% | 23.1µM* | 0.0 | 6.1% | 7.0% | u
O=C(Nc1ccccc1)NC1CCCCNC1=O (configuration not stated) | 16.7% | -7.5% | 12.2 | -7.1% | -5.2% | 10.1%
CCn1c(-c2ccc(C(C)(C)C)cc2)n[nH]c1=S | -3.3% | 8.2µM* | -3.6 | -25.0% | -11.2% | 14.6µM*
CC(=O)O[C@H]1C[C@@H]2CC[C@@H]3[C@H](CC[C@@]4(C)[C@H]3C[C@H](N3CC[N+](C)(C)CC3)[C@@H]4OC(C)=O)[C@@]2(C)C[C@@H]1N1CC[N+](C)(C)CC1 | x | -25.8% | x | x | x | -14.8%
Cc1ccc(C)c(N2CCN(C(=O)C3CCN(c4nc5ccc(C)cc5[nH]4)CC3)CC2)c1 | x | 2.31µM* | x | x | x | 4.11µM*
Cc1c(NS(=O)(=O)c2cc(C(=O)NCCN(C)C)ccc2Cl)c(=O)n(-c2ccccc2)n1C | -1.1% | 0.2% | -7.8 | 16.0% | 29.3% | 4.2%
CNC(=O)N(O)C1N(/N=C/c2ccccc2O)C(=S)SC1(C)C (configuration not stated) | -2.9% | 2.06µM* | 22.2 | 6.7% | -0.4% | 5.17µM*
CC(O)(c1cccc(F)c1)c1nc(-c2cccc3cccnc23)cs1 (configuration not stated) | x | 25.9µM* | -12.5 | u | u | u
CC1Cc2ccccc2N1C(=O)c1cc2c(=O)n3ccccc3nc2n1C (configuration not stated) | u | u | -29.9 | 10.8% | -18.3% | 11.6µM*
CC(C)C1C(=O)N(Cc2cn(CCC3OCCCO3)nn2)CCS(=O)(=O)N1Cc1ccc(-c2cccc(CO)c2)cc1 (configuration not stated) | x | u | -15.4 | 4.1% | 2.6% | -24.3%
SMILES | ELG1 DNA repair | DT40 TDP1 no CPT | IL1B secr inh | HT1080 IDH1KD tx | HT1080NT lethal | TDP1 cell CPT
O=C(Nc1ccc2c(c1)OCO2)N1CCN(c2cccc(C(F)(F)F)c2)CC1 | -6.8% | 20.6µM* | -25.4 | -0.7% | -4.0% | 9.2µM*
COC(=O)c1ccccc1NC(=O)Cn1cnc2c(cnn2-c2ccc(C)c(C)c2)c1=O | x | -21.1% | 2.5 | 4.4% | 5.5% | -16.7%
C=CCOc1ccc(CN(C)CC(O)COc2ccc(CCC(C)=O)cc2)cc1 (configuration not stated) | -8.3% | 16.4µM* | -17.2 | -7.0% | -16.1% | u
COc1ccccc1N(Cc1cc2cccc(C)c2[nH]c1=O)C(=O)c1cccc(Cl)c1 | x | 20.6µM* | x | x | x | 13µM*
COc1ccc(Oc2cnn(-c3ccccc3)c(=O)c2Br)cc1 | 17.7% | u | -62.7* | 0.1% | 1.7% | u
COc1cc(/C=N/Nc2nncn2/N=C/c2ccc(O)c(OC)c2)ccc1O | u | u | 17.0 | 14.6µM* | 20.6µM* | u
COCCNC(=O)/C(C#N)=C/c1ccc(O)c([N+](=O)[O-])c1 | 3.3% | u | 14.9 | -29.3% | -27.0% | -4.7%
COc1cccc(CN2CC(C(=O)NCCCCc3ccccn3)CCC2=O)c1 (configuration not stated) | -10.8% | 10.6% | 11.6 | 8.7% | 5.7% | 9.2%
Cc1cc(NC(=O)CSc2nnc(-c3ccc([N+](=O)[O-])cc3)o2)no1 | 9.7% | 3.3% | -4.4 | -6.9% | 9.8% | -4.5%
Cc1cccc(N2CC(C(=O)Nc3nnc(SCc4ccccn4)s3)CC2=O)c1 (configuration not stated) | -1.2% | -2.9% | 54.0 | 5.3% | 2.0% | -14.8%
COC(=O)C1=C(C(=O)OC)[C@@H]2N(C)c3ccc(OC)cc3[C@@]23C[C@@H](C(=O)OC)N(C(=O)c2cc(C)oc2C)C3=N1 | x | u | 18.7 | -12.9% | -10.7% | 23.1µM*
COc1ccccc1COCC(O)CNCCc1ccc(C(F)(F)F)cc1 (configuration not stated) | -3.6% | u | -77.5* | -15.4% | -11.7% | u
COc1c(C)cc(NS(=O)(=O)c2ccc3c(c2)OCCO3)cc1C | x | 2.59µM* | x | x | x | 9.2µM*
CCN(c1ccccc1)S(=O)(=O)c1cc(Br)cc2c1N(C(=O)C1CC1)CC2 | x | 18.4µM* | x | x | x | 16.4µM*
